Rows were chosen to be rich in hits. Some 2.2% of all compounds tested hit in one or more screens of this group.
ANO1 activ: activators or potentiators of mouse TMEM16A chloride channel; Q8BHY3; HEK293 TMEM16A/YFP-H148Q/I152L, iodide quench fluorescence; stronger effect = lower value; B-score at 10 µM; 340,000 compounds, 0.3% hits; AID 623877;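 active = fluorescence-ratio B-score plate-corrected deviation score at least 3 library SD below zero, with starting fluorescence score within 5 deviations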;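 note: channel opened by trigger with iodide after compound preincubation; score built on the fluorescence ratio of max minus min over baseline; more negative score means more quench and so TMEM16A activation or potentiation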
TLR9-MyD88 block: TLR9-MyD88 interaction inhibition; Q9NR96+Q99836; CHO BLA complementation TLR9-MyD88, CCF4 FRET ratio; inhibition, % at 4.98 µM; 340,000 compounds, 0.21% hits;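 active = inhibition above the mean over all tested compounds plus 3 SD, cut at about 21% in these data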
Target sequence (Q99836 whole entry, looked up): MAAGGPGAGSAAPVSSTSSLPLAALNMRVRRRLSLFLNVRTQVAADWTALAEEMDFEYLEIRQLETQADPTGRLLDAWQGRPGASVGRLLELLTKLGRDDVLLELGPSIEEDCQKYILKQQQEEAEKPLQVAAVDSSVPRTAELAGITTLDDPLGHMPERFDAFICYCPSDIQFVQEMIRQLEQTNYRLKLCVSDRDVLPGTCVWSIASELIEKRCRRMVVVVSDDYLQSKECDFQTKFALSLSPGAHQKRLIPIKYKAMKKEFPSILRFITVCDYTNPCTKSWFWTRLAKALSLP
Target sequence (Q9NR96 whole entry, looked up): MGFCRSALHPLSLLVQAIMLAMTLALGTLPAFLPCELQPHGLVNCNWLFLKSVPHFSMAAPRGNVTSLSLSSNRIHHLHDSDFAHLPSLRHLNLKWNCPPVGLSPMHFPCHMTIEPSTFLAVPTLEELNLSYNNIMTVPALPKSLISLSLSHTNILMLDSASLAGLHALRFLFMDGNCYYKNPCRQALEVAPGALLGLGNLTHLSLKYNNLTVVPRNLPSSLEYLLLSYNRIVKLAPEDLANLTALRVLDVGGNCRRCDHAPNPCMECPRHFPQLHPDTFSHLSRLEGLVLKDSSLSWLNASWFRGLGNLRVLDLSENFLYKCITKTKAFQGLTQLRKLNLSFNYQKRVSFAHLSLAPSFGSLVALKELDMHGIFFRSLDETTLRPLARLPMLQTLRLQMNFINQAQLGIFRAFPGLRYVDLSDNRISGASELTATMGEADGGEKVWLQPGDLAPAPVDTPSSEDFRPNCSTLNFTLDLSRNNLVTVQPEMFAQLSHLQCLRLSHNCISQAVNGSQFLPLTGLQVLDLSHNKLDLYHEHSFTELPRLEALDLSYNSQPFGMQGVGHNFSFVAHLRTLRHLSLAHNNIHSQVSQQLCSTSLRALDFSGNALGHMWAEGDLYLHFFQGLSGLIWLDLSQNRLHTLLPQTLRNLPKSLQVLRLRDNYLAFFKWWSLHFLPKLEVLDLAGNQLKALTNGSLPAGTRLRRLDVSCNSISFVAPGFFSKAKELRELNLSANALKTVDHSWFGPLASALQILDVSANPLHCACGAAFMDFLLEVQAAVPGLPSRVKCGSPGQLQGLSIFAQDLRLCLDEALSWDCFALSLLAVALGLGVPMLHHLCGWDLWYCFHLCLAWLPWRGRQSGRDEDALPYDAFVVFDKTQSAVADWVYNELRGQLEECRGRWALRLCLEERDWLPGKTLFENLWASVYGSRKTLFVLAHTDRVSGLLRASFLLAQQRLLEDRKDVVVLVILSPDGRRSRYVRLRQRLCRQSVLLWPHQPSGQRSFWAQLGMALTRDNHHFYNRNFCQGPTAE
NOD2 RIPK2 PPI: blocks binding of human NOD2 to RIPK2. O43353. CHO BLA complementation NOD2-RIPK2, CCF4 ratio. inhibition, % at 4.98 µM. 360,000 compounds, 0.38% hits. AID 624267; in the data active = inhibition above about 21%
GRK2 inh: human GRK2 inhibition via aptamer displacement; 330,000 compounds, 0.59% hits; AID 488847; inhibition of aptamer binding, % at 10 µM; bead flow cytometry, FAM-aptamer displacement from GRK2;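 active = inhibition of aptamer binding above 40%, roughly 3 SD of noise, on plates passing a quality check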;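 note: median bead fluorescence of bound FAM aptamer so fluorescent compounds give negative values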
TLR4 MyD88 comp: blocks binding of human TLR4 to MyD88; O00206+Q99836; inhibition, % at 8.4 µM; HeLa CL3-4 TLR4/MyD88 BLA complementation, FRET ratio; 200,000 compounds, 0.18% hits; in the data active = inhibition above about 25%
ANO1 block: inhibitors of mouse TMEM16A calcium-activated chloride channel; normalized B-score (activity score, 25-100; higher = stronger inhibition) at 10 µM; 310,000 compounds, 1.2% hits; Q8BHY3; HEK293 TMEM16A/YFP iodide influx fluorescence, ionomycin;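 active = ratio plate-corrected score three or more library SD toward inhibition, starting fluorescence score within five deviations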;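 note: score derived from kinetic fluorescence span divided by baseline fluorescence per well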
GRK2 CP1: human GRK2 inhibition confirmation, cherry pick 1 | 2,000 compounds, 4% hits | AID 504451 | bead-bound GRK2, FAM-aptamer displacement, flow cytometry | aptamer displacement, % at 10 µM | shares compounds with GRK2 inh;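 active = aptamer displacement above 40%, near three times the noise of non-fluorescent compounds, on plates passing quality checks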;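 note: negative values mostly reflect intrinsic compound fluorescence rather than true enhancement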
FAM quench CP1: quenches fluorescent RNA aptamer, GRK2 hit artifact; AID 504580; fluorescence response (% of DMSO), % at 10 µM; shares compounds with GRK2 inh; 2,000 tested, under 10 active; Carboxyfluorescein RNA aptamer on beads, flow cytometry quenching; stronger effect = lower value;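 active = compounds that quench the bead-bound fluorescent RNA probe, cutting fluorescence to under half of the solvent control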;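 note: counterscreen run without GRK2 so only probe quenching by compound is measured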
GRK2 confirm 2: confirmation of human GRK2 inhibitors binding RNA aptamer site | shares compounds with GRK2 inh | bead-bound GRK2, FAM-aptamer displacement, flow cytometry | inhibition of aptamer binding, % at 10 µM | 360 tested, under 10 active | AID 504782;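 active = inhibition of aptamer binding above 40%, about triple the noise seen with nonglowing compounds, on plates passing quality control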;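 note: negative values mostly come from compounds that fluoresce themselves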
FAM quench SP: quenches fluorescent RNA aptamer, GRK2 hit artifact; shares compounds with GRK2 inh; carboxyfluorescein RNA aptamer beads, flow cytometry quenching; stronger effect = lower value; fluorescence response vs DMSO, % at 10 µM; 360 tested, under 10 active;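 active = response vs DMSO under 50%, meaning signal dropped by over half, treated as fluorescence quencher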;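 note: labelled aptamer on streptavidin beads without GRK2 as a quench counter-screen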
A number is an active result; - = inactive; . = no result given.

SMILES | ANO1 activ | TLR9-MyD88 block | NOD2 RIPK2 PPI | GRK2 inh | TLR4 MyD88 comp | ANO1 block | GRK2 CP1 | FAM quench CP1 | others
CC(C)CNC(=O)CN1c2cccc3cccc(c23)S1(=O)=O | - | - | - | - | . | - | . | .
O=c1c2c3c(sc2nc(NCCO)n1CCc1ccccc1)CCCCC3 | - | - | - | 90 | - | - | - | -
COCCNC(=O)C(c1ccc(C)o1)N(Cc1ccc(OC)cc1)C(=O)Cn1nnc2ccccc21 (stereo unspecified) | - | - | - | 44.0 | - | - | - | -
COc1cccc(-c2ccc3c(N)c(C(=O)NC4CC4)sc3n2)c1 | - | - | - | - | . | - | . | .
CC(C)C1Cc2c(sc3ncnc(NN)c23)CO1 (stereo unspecified) | - | - | - | - | . | - | . | .
COC(=O)c1[nH]c2ccc(C)cc2c1NC(=O)CN1CCCc2ccccc21 | - | - | - | 89 | - | - | - | -
Cc1nnc(SCC(=O)NC(=O)Nc2ccc3c(c2)OCCO3)n1N | - | - | - | 46 | . | - | - | -
CN(CCO)C(=O)c1c(NC(=O)c2ccccc2)sc2c1CCCC2 | - | - | - | 42 | . | - | - | -
COc1ccc(C(=O)Nc2cccc(C(=O)NCc3ccccc3)c2)cc1 | - | - | - | - | - | - | - | -
CSCCC(C(=O)Nc1c(C)cccc1C)n1c(-c2cc(C)cs2)nc2ccccc21 (stereo unspecified) | . | . | - | . | . | . | . | .
O=C(NCc1ccccc1)c1cccc(COc2ccccc2Cl)c1 | - | - | - | - | - | - | - | -
O=C(Nc1nc(-c2cccs2)c(C(=O)C(F)(F)F)s1)c1ccco1 | - | - | - | - | - | - | . | .
COC(=O)[C@@]12C[C@@H](CC(=O)N3CCCC3)C(=O)N(Cc3ccccc3)C1=CCC(C)(C)C2 | . | . | - | . | . | . | . | .
CC(=O)NC(CC(=O)N(C)Cc1cccc(Cl)c1Cl)c1ccccc1 (stereo unspecified) | - | - | - | - | - | - | . | .
N/C(=N\OC(=O)/C=C/c1ccccc1Cl)c1cccnc1 | - | . | - | 75 | . | - | - | -
CCNC(=O)C1(C)CCCN(Cc2cccc(Oc3ccccc3)c2)C1 (stereo unspecified) | . | . | - | . | . | . | . | .
CCN(CC)CCCN(C(=O)c1cccs1)c1nc(-c2ccc(OC)cc2)cs1 | - | - | - | - | - | - | . | .
Nc1ccc(-c2nc3ccc(N)cc3[nH]2)cc1 | - | - | - | - | - | - | . | .
O=C(NCc1cccnc1)c1cccc(NC(=O)c2ccco2)c1 | - | - | - | - | - | - | - | -
COc1ccc(C(=O)C(=O)N2CCC(c3ccccc3)CC2)cn1 | . | . | - | . | . | . | . | .
CCN(CC)S(=O)(=O)c1cc(NS(=O)(=O)c2c(Cl)cccc2Cl)ccc1C | - | - | - | - | - | - | . | .
CCCc1nc2c3ccccc3ccn2c1Cc1cccc(F)c1 | . | . | - | . | . | . | . | .
O=C(NCC1CCCO1)c1cccc(NC(=O)c2ccco2)c1 (stereo unspecified) | - | - | - | - | - | - | - | -
CC1Oc2ccc(C#N)cc2N(Cc2ccccc2OC(F)(F)F)C1=O (stereo unspecified) | . | . | - | . | . | . | . | .
CCOC(=O)C1=C(COC(=O)c2ccco2)NC(=O)NC1CC (stereo unspecified) | - | - | - | 83 | . | . | - | -
SMILES | ANO1 activ | TLR9-MyD88 block | NOD2 RIPK2 PPI | GRK2 inh | TLR4 MyD88 comp | ANO1 block | GRK2 CP1 | FAM quench CP1 | others
CC(CC(=O)Nc1ccc(Br)cc1F)S(=O)(=O)c1ccc2c(c1)NC(=O)CO2 (stereo unspecified) | - | - | - | - | . | - | . | . | GRK2 confirm 2=-;FAM quench SP=-
CCCCn1ccnc1C(=O)c1cc(S(=O)(=O)N2CCOCC2)ccc1C | - | - | - | - | - | - | . | .
O=C(NC1CCCCC1)N1CCN(Cc2nc3ccccc3c(=O)[nH]2)CC1 | . | - | - | - | - | - | . | . | GRK2 confirm 2=-;FAM quench SP=-
Cc1cc([N+](=O)[O-])cnc1N1CCOCC1 | - | - | - | 88 | - | - | - | -
Nc1ccn(CC(=O)NCc2ccccn2)c(=O)n1 | - | - | - | 77 | . | . | - | -
COc1ccc(-c2noc(CCC(=O)NCCc3ccccc3)n2)cc1 | - | - | - | - | . | - | . | .
COc1cc(C(=S)N2CCOCC2)ccc1OC(=O)c1ccc(Br)cc1 | - | - | - | - | . | - | . | .
CCOc1cc(C)c(S(=O)(=O)Nc2ccc(Cl)cn2)cc1C | - | - | - | 46 | - | - | . | . | GRK2 confirm 2=-;FAM quench SP=-
COCCN(C(=S)Nc1cccc(OC)c1)C(C)c1cccs1 (stereo unspecified) | - | - | - | - | - | - | . | .
O=C(NCc1ccccn1)C1COc2ccccc2O1 (stereo unspecified) | - | - | - | 90 | - | - | - | -
COC(=O)c1ccc(C(C(=O)NC2CCCCC2)N(C(=O)Cc2cccs2)C2CC2)cc1 (stereo unspecified) | - | - | - | 86 | - | - | - | -
O=C(Nc1cccc(C(F)(F)F)c1)c1ccc2sc([C@H]3C[C@H](O)[C@@H](CO)O3)nc2c1 | . | . | - | . | . | . | . | .
O=c1[nH]c2cc3ccccc3cc2nc1-c1nnnn1Cc1ccccc1 | . | . | - | . | . | . | . | .
Cc1cnc(NC(=O)c2sc(Nc3ccccc3)nc2N)o1 | - | . | - | - | . | - | . | .
Cc1cc(N2CCN(C(C(=O)NC3CCCC3)c3ccco3)CC2)c2ccccc2n1 (stereo unspecified) | . | . | - | . | . | . | . | .
Cc1ccc(S(=O)(=O)N(C)C[C@@H]2OCc3cnnn3CCCC(=O)N([C@@H](C)CO)C[C@H]2C)cc1 | . | - | - | . | . | . | . | .
C=C(CCC(=O)c1ccccc1)C(=O)c1ccccc1 | - | - | - | - | - | - | . | .
CC(C)NC[C@H](O)COc1cccc2ccccc12 | - | - | - | - | . | - | - | -
COc1ccc(C(=O)N/C(=C\c2cn(C)c3ccccc23)C(=O)OCC(C)C)cc1 | - | - | - | - | - | - | . | .
Cc1cc(CNC[C@H]2O[C@@H](n3ccc(=O)[nH]c3=O)[C@H](O)[C@@H]2O)no1 | . | . | - | . | . | . | . | .
CCc1nc2c(OCCOc3ccc(F)cc3)cccn2c1N(C)C(=O)c1ccc(OC)cc1 | . | . | - | . | . | . | . | .
